# In the supplement of paper PMC4022240:
# ± gives the standard deviation.
# T1: HaloTag-ATRX ADD domain (163-292)
# T1 chain: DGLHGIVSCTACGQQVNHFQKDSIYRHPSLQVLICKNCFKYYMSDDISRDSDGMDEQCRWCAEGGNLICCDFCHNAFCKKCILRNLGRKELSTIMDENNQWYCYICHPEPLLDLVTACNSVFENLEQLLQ
# B1: H3 1-13 A R T K Q T A Rcit Kme S T G G (peptide)
# chain: ARTKQTARKSTGG
# B2: H3 1-13 A Rme2s T K Q T A R Kme2 S T G G (peptide)
# chain: ARTKQTARKSTGG
# B3: H3 1-13 A R T K Q T A Rcit Kme2 S T G G (peptide)
# chain: ARTKQTARKSTGG
# B4: H3 1-13 A Rme2s T K Q T A R K S T G G (peptide)
# chain: ARTKQTARKSTGG
# B5: H3 1-13 A Rme2s T K Q T A R Kme S T G G (peptide)
# chain: ARTKQTARKSTGG
# B6: H3 1-13 A Rme2s T K Q Tph A R K S T G G (peptide)
# chain: ARTKQTARKSTGG
# B7: H3 1-13 A R T K Q T A Rcit Kac S T G G (peptide)
# chain: ARTKQTARKSTGG
# B8: H3 1-13 A Rme2s T K Q T A R Kme3 S T G G (peptide)
# chain: ARTKQTARKSTGG
# B9: H3 1-13 A Rme2s Tph K Q T A R K S T G G (peptide)
# chain: ARTKQTARKSTGG
# B10: H3 1-13 A Rme2s T K Q T A R Kac S T G G (peptide)
# chain: ARTKQTARKSTGG
# Experiments:
# Assay in all cases: peptide microarray binding signal (635 nm), min-max normalized on array (fraction of array maximum); higher = stronger binding
# Conditions in all cases: peptide region: H3 1-13
# [1] = target: T1, HaloTag-ATRX ADD domain (163-292)
# Protocol: (§1)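 Histone 13-mer peptides were synthesized as cellulose conjugates with a C-terminal 20-atom PEG linker and printed in triplicate on nitrocellulose. The sequence given is the unmodified backbone; PTMs (Kme1/2/3, Kac, Sph/Tph, Rme/Rme2a/Rme2s, Rcit) are listed in the label and the 'peptide modifications' condition. Slides were probed at 4 °C for 1 h with biotin-labelled (HQ)5-HaloTag reader fusions (ATRX-ADD, ING2-PHD) then streptavidin-Alexa647, or with rabbit histone antibodies then anti-rabbit Alexa647. The mean 635 nm signal of the triplicate spots was scaled 0-1 between the lowest and highest values on each array.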
# [2] = target: HaloTag-ING2 PHD (mouse Ing2 200-280)
# Protocol: as §1
# [3] = target: anti-H3K4me3 antibody ab8580
# Protocol: as §1
# [4] = target: anti-H3K9me3 antibody ab8898
# Protocol: as §1
# [5] = peptide modifications: H3R8cit H3K9me1, binder concentration: 1:2,000 dilution
# [6] = peptide modifications: H3R8cit H3K9me1, binder concentration: 1:10,000 dilution
# [7] = peptide modifications: H3R2me2s H3K9me2, binder concentration: 1:2,000 dilution
# [8] = peptide modifications: H3R2me2s H3K9me2, binder concentration: 1:10,000 dilution
# [9] = peptide modifications: H3R8cit H3K9me2, binder concentration: 1:2,000 dilution
# [10] = peptide modifications: H3R8cit H3K9me2, binder concentration: 1:10,000 dilution
# [11] = peptide modifications: H3R2me2s, binder concentration: 1:2,000 dilution
# [12] = peptide modifications: H3R2me2s, binder concentration: 1:10,000 dilution
# [13] = peptide modifications: H3R2me2s H3K9me1, binder concentration: 1:2,000 dilution
# [14] = peptide modifications: H3R2me2s H3K9me1, binder concentration: 1:10,000 dilution
# [15] = peptide modifications: H3R2me2s H3T6ph, binder concentration: 1:2,000 dilution
# [16] = peptide modifications: H3R2me2s H3T6ph, binder concentration: 1:10,000 dilution
# [17] = peptide modifications: H3R8cit H3K9ac, binder concentration: 1:2,000 dilution
# [18] = peptide modifications: H3R8cit H3K9ac, binder concentration: 1:10,000 dilution
# [19] = peptide modifications: H3R2me2s H3K9me3, binder concentration: 1:2,000 dilution
# [20] = peptide modifications: H3R2me2s H3K9me3, binder concentration: 1:10,000 dilution
# [21] = peptide modifications: H3R2me2s H3T3ph, binder concentration: 1:2,000 dilution
# [22] = peptide modifications: H3R2me2s H3T3ph, binder concentration: 1:10,000 dilution
# [23] = peptide modifications: H3R2me2s H3K9ac, binder concentration: 1:2,000 dilution
# [24] = peptide modifications: H3R2me2s H3K9ac, binder concentration: 1:10,000 dilution
binder,measurement,setting,value
B1,peptide microarray binding signal,"[1]; peptide modifications: H3R8cit H3K9me1, binder concentration: 50 nM",0.0302 ± 0.0019
same,peptide microarray binding signal,"[1]; peptide modifications: H3R8cit H3K9me1, binder concentration: 500 nM",0.0745 ± 0.02
same,peptide microarray binding signal,"[2]; peptide modifications: H3R8cit H3K9me1, binder concentration: 10 nM",0.0223 ± 0.002
same,peptide microarray binding signal,"[2]; peptide modifications: H3R8cit H3K9me1, binder concentration: 100 nM",0.0394 ± 0.013
same,peptide microarray binding signal,[3]; [5],0.00313 ± 0.00015
same,peptide microarray binding signal,[3]; [6],0.00217 ± 9.9e-05
same,peptide microarray binding signal,[4]; [5],0.00225 ± 0.00023
same,peptide microarray binding signal,[4]; [6],0.00185 ± 5.2e-05
B2,peptide microarray binding signal,"[1]; peptide modifications: H3R2me2s H3K9me2, binder concentration: 50 nM",0.0159 ± 0.001
same,peptide microarray binding signal,"[1]; peptide modifications: H3R2me2s H3K9me2, binder concentration: 500 nM",0.0381 ± 0.00096
same,peptide microarray binding signal,"[2]; peptide modifications: H3R2me2s H3K9me2, binder concentration: 10 nM",0.0245 ± 0.00098
same,peptide microarray binding signal,"[2]; peptide modifications: H3R2me2s H3K9me2, binder concentration: 100 nM",0.0463 ± 0.005
same,peptide microarray binding signal,[3]; [7],0.0401 ± 0.0015
same,peptide microarray binding signal,[3]; [8],0.0397 ± 0.0042
same,peptide microarray binding signal,[4]; [7],0.0557 ± 0.0055
same,peptide microarray binding signal,[4]; [8],0.0282 ± 0.0014
B3,peptide microarray binding signal,"[1]; peptide modifications: H3R8cit H3K9me2, binder concentration: 50 nM",0.0517 ± 0.0042
same,peptide microarray binding signal,"[1]; peptide modifications: H3R8cit H3K9me2, binder concentration: 500 nM",0.0992 ± 0.0018
same,peptide microarray binding signal,"[2]; peptide modifications: H3R8cit H3K9me2, binder concentration: 10 nM",0.0235 ± 0.0016
same,peptide microarray binding signal,"[2]; peptide modifications: H3R8cit H3K9me2, binder concentration: 100 nM",0.0428 ± 0.011
same,peptide microarray binding signal,[3]; [9],0.00302 ± 0.00049
same,peptide microarray binding signal,[3]; [10],0.00177 ± 5e-05
same,peptide microarray binding signal,[4]; [9],0.00248 ± 0.00035
same,peptide microarray binding signal,[4]; [10],0.00277 ± 8.7e-05
B4,peptide microarray binding signal,"[1]; peptide modifications: H3R2me2s, binder concentration: 50 nM",0.00815 ± 0.00015
same,peptide microarray binding signal,"[1]; peptide modifications: H3R2me2s, binder concentration: 500 nM",0.0158 ± 0.0003
same,peptide microarray binding signal,"[2]; peptide modifications: H3R2me2s, binder concentration: 10 nM",0.00424 ± 0.00023
same,peptide microarray binding signal,"[2]; peptide modifications: H3R2me2s, binder concentration: 100 nM",0.0168 ± 0.003
same,peptide microarray binding signal,[3]; [11],0.00153 ± 0.0002
same,peptide microarray binding signal,[3]; [12],0.000799 ± 8.3e-06
same,peptide microarray binding signal,[4]; [11],0.00178 ± 0.00012
same,peptide microarray binding signal,[4]; [12],0.00075 ± 1.6e-05
B5,peptide microarray binding signal,"[1]; peptide modifications: H3R2me2s H3K9me1, binder concentration: 50 nM",0.0197 ± 0.00077
same,peptide microarray binding signal,"[1]; peptide modifications: H3R2me2s H3K9me1, binder concentration: 500 nM",0.03 ± 0.0016
same,peptide microarray binding signal,"[2]; peptide modifications: H3R2me2s H3K9me1, binder concentration: 10 nM",0.0236 ± 0.0023
same,peptide microarray binding signal,"[2]; peptide modifications: H3R2me2s H3K9me1, binder concentration: 100 nM",0.0288 ± 0.00047
same,peptide microarray binding signal,[3]; [13],0.0193 ± 0.003
same,peptide microarray binding signal,[3]; [14],0.0216 ± 0.0013
same,peptide microarray binding signal,[4]; [13],0.0154 ± 0.00086
same,peptide microarray binding signal,[4]; [14],0.0152 ± 0.0011
B6,peptide microarray binding signal,"[1]; peptide modifications: H3R2me2s H3T6ph, binder concentration: 50 nM",0.00476 ± 0.00012
same,peptide microarray binding signal,"[1]; peptide modifications: H3R2me2s H3T6ph, binder concentration: 500 nM",0.0109 ± 0.00039
same,peptide microarray binding signal,"[2]; peptide modifications: H3R2me2s H3T6ph, binder concentration: 10 nM",0.002745 ± 2.7e-05
same,peptide microarray binding signal,"[2]; peptide modifications: H3R2me2s H3T6ph, binder concentration: 100 nM",0.0193 ± 0.0028
same,peptide microarray binding signal,[3]; [15],0.000774 ± 1.9e-05
same,peptide microarray binding signal,[3]; [16],0.00097 ± 2e-05
same,peptide microarray binding signal,[4]; [15],0.000876 ± 2.6e-05
same,peptide microarray binding signal,[4]; [16],0.000461
B7,peptide microarray binding signal,"[1]; peptide modifications: H3R8cit H3K9ac, binder concentration: 50 nM",0.00718 ± 9.2e-05
same,peptide microarray binding signal,"[1]; peptide modifications: H3R8cit H3K9ac, binder concentration: 500 nM",0.0143 ± 0.00071
same,peptide microarray binding signal,"[2]; peptide modifications: H3R8cit H3K9ac, binder concentration: 10 nM",0.0183 ± 0.0039
same,peptide microarray binding signal,"[2]; peptide modifications: H3R8cit H3K9ac, binder concentration: 100 nM",0.031 ± 0.01
same,peptide microarray binding signal,[3]; [17],0.0013 ± 3.1e-05
same,peptide microarray binding signal,[3]; [18],0.002 ± 0.0002
same,peptide microarray binding signal,[4]; [17],0.00239 ± 0.00033
same,peptide microarray binding signal,[4]; [18],0.00208 ± 0.00016
B8,peptide microarray binding signal,"[1]; peptide modifications: H3R2me2s H3K9me3, binder concentration: 50 nM",0.172 ± 0.02
same,peptide microarray binding signal,"[1]; peptide modifications: H3R2me2s H3K9me3, binder concentration: 500 nM",0.303 ± 0.03
same,peptide microarray binding signal,"[2]; peptide modifications: H3R2me2s H3K9me3, binder concentration: 10 nM",0.0377 ± 0.0039
same,peptide microarray binding signal,"[2]; peptide modifications: H3R2me2s H3K9me3, binder concentration: 100 nM",0.0559 ± 0.0018
same,peptide microarray binding signal,[3]; [19],0.211 ± 0.015
same,peptide microarray binding signal,[3]; [20],0.14 ± 0.0028
same,peptide microarray binding signal,[4]; [19],0.81 ± 0.03
same,peptide microarray binding signal,[4]; [20],0.561 ± 0.017
B9,peptide microarray binding signal,"[1]; peptide modifications: H3R2me2s H3T3ph, binder concentration: 50 nM",0.0063 ± 0.00015
same,peptide microarray binding signal,"[1]; peptide modifications: H3R2me2s H3T3ph, binder concentration: 500 nM",0.0137 ± 0.00078
same,peptide microarray binding signal,"[2]; peptide modifications: H3R2me2s H3T3ph, binder concentration: 10 nM",0.00424 ± 0.00025
same,peptide microarray binding signal,"[2]; peptide modifications: H3R2me2s H3T3ph, binder concentration: 100 nM",0.0153 ± 0.003
same,peptide microarray binding signal,[3]; [21],0.00264 ± 0.0012
same,peptide microarray binding signal,[3]; [22],0.00228 ± 0.00028
same,peptide microarray binding signal,[4]; [21],0.000982 ± 0.00014
same,peptide microarray binding signal,[4]; [22],0.00075 ± 1.6e-05
B10,peptide microarray binding signal,"[1]; peptide modifications: H3R2me2s H3K9ac, binder concentration: 50 nM",0.0127 ± 0.00045
same,peptide microarray binding signal,"[1]; peptide modifications: H3R2me2s H3K9ac, binder concentration: 500 nM",0.0427 ± 0.0013
same,peptide microarray binding signal,"[2]; peptide modifications: H3R2me2s H3K9ac, binder concentration: 10 nM",0.0451 ± 0.0015
same,peptide microarray binding signal,"[2]; peptide modifications: H3R2me2s H3K9ac, binder concentration: 100 nM",0.0681 ± 0.0061
same,peptide microarray binding signal,[3]; [23],0.0383 ± 0.0035
same,peptide microarray binding signal,[3]; [24],0.0308 ± 0.0052
same,peptide microarray binding signal,[4]; [23],0.0163 ± 0.0031
same,peptide microarray binding signal,[4]; [24],0.00836 ± 0.00038
